This is a sample that favours compounds with a hit; in the whole collection about 9.3% have one here.
VACV Venus inh – inhibitors of vaccinia virus (Venus reporter); AID 720580; Potency, µM (doses to about 36.5 µM), inactives show at the top dose activity change, negative = inhibition, most hits filed as inhibitors; 330,000 compounds, 0.46% hits; Vaccinia virus Venus reporter expression, fluorescence; calls by dose curve; tested in A549 cells; further: potency means the concentration at half of the fitted maximal effect; nearly all actives have a fitted effect of over 30% in size
FMDV inh – antivirals against foot and mouth disease virus | FMDV antiviral cell-based qHTS | Potency, µM (doses to about 57.9 µM), for the others: at the top dose activity change, negative = inhibition, actives largely listed as inhibitors | 410,000 compounds, 1.2% hits | AID 1159524; calls by dose curve; tested in HEK293T cells; further: read-out not given here; potency means the concentration at half of the fitted maximal effect; nearly all actives have a fitted effect of over 45% in size
HCMV antiviral – inhibitors of human cytomegalovirus; HFF cells, HCMV-luciferase reporter, 72 h; stronger effect = lower value; activity change, negative = inhibition, % at 57.5 µM; 410,000 compounds, 4.5% hits; AID 1259415; in the data active means activity change below about -60%; inconclusive means no clear call, values can overlap the other calls; inactive means above about -39%
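Compounds were evaluated in HFFs infected with an HCMV luciferase reporter virus (MOI 1 PFU/cell). Luciferase in lysates collected 72 h post infection served as the replication measure.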
Sm TGR inh – S. mansoni TGR enzyme inhibition. Q962Y6. purified TGR, DTNB reduction, TNB absorbance 405 nm. Potency, µM (doses to about 114 µM), for the others: at the highest dose activity change, negative = inhibition, hits mostly inhibitors. 360,000 compounds, 3% hits. AID 485364; further: potency means the concentration at half of the fitted maximal effect; nearly all actives have a fitted effect of over 60% in size
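First, TGR (20 nM dispensed) and NADPH were mixed with compound. Second, a 15 min room-temperature incubation followed. Third, further NADPH and then DTNB were added to start the reaction. Finally, TNB absorbance was monitored kinetically.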
HCV inh – HCV inhibition; Huh7.5.1 HCVcc-Cre infection, luciferase reporter, 44 h; Potency, µM (doses to about 41.8 µM), for inactives: at the highest dose activity change, negative = inhibition, usual class: inhibitors; 340,000 compounds, 3.4% hits; AID 651820; further: potency means the concentration at half of the fitted maximal effect
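Infectious HCVcc-Cre (~0.5 moi) was added to cells just after compound, with cells seeded 4 h earlier at 1,000 per well. Luciferase activity after 44 h culture reported infection; substrate was incubated 15 min at room temperature before reading.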
Vaccinia mCherry – inhibitors of vaccinia virus infection (mCherry reporter signal). Vaccinia virus mCherry reporter infection, fluorescence. Potency, µM (series often up to 36.5 µM), for the others: at the highest dose activity change, negative = inhibition, actives largely listed as inhibitors. 310,000 compounds, 0.63% hits. AID 720579; calls by dose curve; tested in A549 cells; further: potency means the concentration at half of the fitted maximal effect; nearly all actives have a fitted effect of over 35% in size
Starred values were filed as active, the others as inactive; i = inactive; ? = inconclusive; . = not tested or not shown; + = active, no number; [ ] = another dose, or the depositor's remark. Unless noted, the call rests on the fitted dose curve; in most records, active means well fitted curve in the direction sought with a large enough effect; inconclusive means small, poorly fitted or top-dose-only effect, or another doubt; inactive means no such curve, though single readings can be large; an effect the other way counts as inactive or inconclusive. On the % scale 0 is the no-effect control and ±100 the full control effect.

SMILES | VACV Venus inh | FMDV inh | HCMV antiviral | Sm TGR inh | HCV inh | Vaccinia mCherry
O=C(C1CCC(C(=O)N2CCCCC2)CC1)N1CCCCC1 (configuration not stated) | -35.3% | -26.7% | -60.6* | -14.9% | 3.2% | .
COc1ccc(N2CCN(C(=O)c3ccc4c(c3)NC(=O)C(CSCc3ccccc3F)N4)CC2)cc1 (configuration not stated) | -3.2% | -8.5% | -9.1 | . | . | -5.6%
COc1ccc(-c2csc(NC(=O)C3CCCCN3S(=O)(=O)c3ccccc3)n2)cc1 (configuration not stated) | ? | -63.0% | -67.6* | 3.7% | ? | .
O=S(=O)(Nc1cccnc1Cl)c1ccc2c(c1)OCCO2 | -6.3% | 6.3% | -0.5 | -32.8% | -0.7% | -4.5%
N#Cc1ccc(S(=O)(=O)N2CCC(C(=O)N3CCN(Cc4ccc5c(c4)OCO5)CC3)CC2)cc1 | . | ? | ? | -2.4% | 10µM* | .
C#CC(C)(CC)NC(=O)Cn1nnc(-c2ccc(OCc3ccccc3F)cc2)n1 (configuration not stated) | 11.2µM* | -19.2% | -14.5 | 0.9% | . | ?
CCC(c1nc2ccccc2[nH]1)n1c(=O)c(-c2ccccc2)nc2ccccc21 (configuration not stated) | 17.6% | -11.5% | -17.6 | . | . | -12.9%
Cc1ccc(CN2CCN(/N=C/c3ccc(O)c(O)c3)CC2)cc1 | . | -23.9% | 1.4 | 31.6µM* | -23.4% | .
CC(=O)Nc1sc2c(c1C(c1ccccn1)N1CCCC1)CCCC2 (configuration not stated) | -19.2% | -10.1% | -27.1 | -1.8% | 13.4% | -3.9%
Cc1cnc(NC(=O)CN2CCN(c3ccccn3)CC2)s1 | ? | -3.4% | -96.9* | -5.4% | ? | ?
Cc1nn(Cc2ccc(F)cc2)c(C)c1NC(=O)c1cc(-c2ccc3c(c2)OCO3)on1 | . | -16.2% | -24.7 | 0.0% | ? | .
COc1ccc(C(Nc2ccccn2)c2ccc3ccc(C)nc3c2O)cc1C (configuration not stated) | -7.6% | -24.9% | -10.5 | 0.708µM* | . | -13.3%
CCCN1C(=O)c2cc(C(=O)Nc3ccccc3OC)ccc2C1Nc1ccccc1OC (configuration not stated) | -12.3% | ? | -29.1 | 5.8% | 11.2µM* | i
COc1ccc(C[C@@H]2CN3C(=NC[C@@H]3C)N2C[C@H](C)NC(=O)CCC2CCCCC2)cc1 | -4.5% | 0.0% | 3.9 | 25.1µM* | -1.5% | i
Cc1ccc(C(=O)CCNc2cccc(Br)c2)o1 | -12.4% | 13.8% | -30.0 | 56.2µM* | -20.4% | -1.5%
CC(=O)n1cc([C@H]2C=C(C(=O)NCc3ccccc3)O[C@@H](OCCCCO)C2)c2ccccc21 | -12.3% | -11.1% | -6.9 | ? | -19.9% | i
COc1cccc(C(=O)Nc2nc(-c3nnn(-c4cc(C)ccc4C)c3C)ns2)c1 | -14.6% | ? | -11.6 | 2.5% | . | -19.7%
N#CC[C@H](Cc1ccccc1)N1CCN(Cc2ccccc2)CCC1=O | -6.0% | -14.5% | 5.1 | 0.0% | -4.9% | -21.8%
CC(C)(C)c1ccc(C(=O)NC(Cc2c[nH]c3ccccc23)C(=O)OCC(=O)c2ccc(Cl)cc2)cc1 (configuration not stated) | -15.3% | -7.4% | ? | 8.6% | . | -4.3%
O=C(Nc1ccc(Br)cn1)c1ccc(Br)s1 | -22.9% | 0.7% | -99.3* | -23.2% | ? | -23.3%
Cn1nc(C(F)(F)F)c(/C=N/OC(=O)c2ccccc2)c1SCc1ccccc1Cl | . | ? | ? | -26.4% | ? | .
CC(=O)c1c(C)n(Cc2ccccc2Cl)c2ccc(O)cc12 | -0.2% | ? | -62.0* | 13.2% | -24.5% | -11.9%
COc1cc(C2Nc3cccc4cccc(c34)N2)cc(OC)c1OC(C)=O | -10.3% | -20.0% | -14.7 | 8.91µM* | -6.7% | .
O=C(Oc1c(-c2ccccc2)c(=O)n2c3c(cccc13)CC2)c1cccc([N+](=O)[O-])c1 | -17.6% | -11.7% | -72.3* | ? | 18.4% | -1.8%
Cn1c(=O)c2c(ncn2CC(=O)OCC(=O)Nc2sccc2C(N)=O)n(C)c1=O | -14.4% | -10.9% | 12.3 | -2.3% | 11.5% | i
SMILES | VACV Venus inh | FMDV inh | HCMV antiviral | Sm TGR inh | HCV inh | Vaccinia mCherry
COC(=O)/C(=C\C(=O)c1ccccc1)Nc1ccc(OC)cc1 | -12.4% | 25.4% | 38.4 | 23.4% | 11.8% | -6.8%
CCc1ccc(NC(=O)Nc2ccc3c(c2)N(C)C(=O)CS3)cc1 | -12.5% | -7.2% | -69.4* | 4.3% | -22.3% | -0.2%
COc1ccc(N2CCC(CNC(=S)Nc3c(C)cc(C)cc3C)C2)cc1 (configuration not stated) | . | 0.0% | -70.2* | 6.8% | ? | .
O=C1COc2ccc(-c3csc(=Nc4ccc(OC(F)F)cc4)n3CC3CCCO3)cc2N1 (configuration not stated) | . | 22.4µM* | -93.6* | -11.4% | ? | .
Cc1ccc(Cn2nc(C)c(NC(=O)c3cc(-c4ccc5c(c4)OCO5)on3)c2C)cc1 | ? | -24.5% | -60.3* | 3.1% | ? | ?
O=C(c1cccs1)N1CCC(c2nc3c(nnn3Cc3cccc(Cl)c3)c(=O)[nH]2)CC1 | -1.7% | -26.7% | 12.7 | -1.7% | 22.1% | -6.3%
COc1ccc(-c2cnc(SCC(=O)Nc3nc(C(C)(C)C)cs3)n2Cc2ccco2)cc1 | -16.5% | ? | -19.5 | -35.9% | 4.47µM* | .
N#CC1=C(S)N(c2ccccc2)C(c2ccc(-c3ccc(Cl)c(Cl)c3)o2)NC1=O (configuration not stated) | . | -1.7% | -32.6 | 14.1µM* | 14.0% | .
COc1cc(/C=C/C(=O)c2ccc(C)c([N+](=O)[O-])c2)cc(OC)c1O | -22.5% | 14.1µM* | -16.6 | -23.1% | ? | ?
Cc1cccc(OCCSc2nnc(-c3ccoc3C)n2C)c1 | . | -2.5% | -13.7 | 0.0% | -12.8% | .
O=C(NCCOc1ccccc1)c1cncc(Br)c1 | -17.1% | 61.7% | 10.7 | 6.9% | -7.9% | .
COc1cc2c(cc1OC)CN(C(=O)c1ccc(S(=O)(=O)N3CCCC3)cc1)CC2 | 1.0% | 11.0% | 7.2 | -0.9% | -14.9% | -18.4%
CCN(CC)CCN(C(=O)CCS(=O)(=O)c1ccccc1)c1nc2cc(C)cc(C)c2s1 | -19.8% | ? | -8.3 | ? | 10.5% | -1.7%
CC(O)[C@H]1CNCCN1CCc1cc(C(F)(F)F)cc(C(F)(F)F)c1 (some centres not stated) | -29.1% | 0.0% | -13.7 | -15.9% | 3.9% | -22.1%
O=C(NCCCc1ccccc1)c1nn(-c2ccccc2F)nc1CO | -15.6% | ? | -60.9* | 2.1% | . | -8.1%
O=C(O)c1ccsc1Cc1cccs1 | -15.3% | -10.0% | -30.3 | . | . | 18.8%
Cc1cc(OCC(=O)N2CCN(CCc3ccncc3)CC2)cc(C)c1Cl | -6.4% | -22.6% | -8.6 | -13.3% | . | -15.5%
COc1cc(C(=O)Nc2ccc3oc(-c4cccnc4)nc3c2)cc(OC)c1OC | -8.3% | ? | 10.7 | 7.6% | ? | -17.2%
c1ccc(-c2csc(=Nc3cccnc3)n2CC2CCCO2)cc1 (configuration not stated) | -9.0% | -21.5% | -35.8 | -0.5% | 2.4% | -12.3%

From PubChem
